Compound activity (PubChem BioAssay)
BAZ2B block = BAZ2B (human) inhibition; Q9UIF8; AlphaScreen BAZ2B-H3K14Ac peptide displacement; Potency, µM (doses to about 114 µM), for inactives: at the top dose activity change, negative = inhibition, most hits filed as inhibitors; 4.4% of 360,000 active; AID 504333; further: on the % scale 0 is the no-effect control and ±100 the full control effect; nearly all actives have a fitted effect of over 60% in size
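Complex of BAZ2B and biotin-H3K14Ac (50 nM apiece) forms over 30 min at RT, then faces library compounds up to 110 uM for another 30 min; AlphaScreen beads added, 20 min dark incubation, luminescence read.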
JMJD2A Tudor = blocks the human JMJD2A Tudor domain; AlphaScreen JMJD2A-Tudor / H3K4me3 peptide binding; Potency, µM (series often up to 114 µM), without a hit: top-dose activity change, negative = inhibition, hits mostly inhibitors; O75164; 4.4% of 390,000 active; further: on the % scale 0 is the no-effect control and ±100 the full control effect; nearly all actives have a fitted effect of over 50% in size
G9a block = G9a (human) methyltransferase inhibition; G9a H3K9 monomethylation, AlphaScreen, 2 h; Potency, µM (highest dose often 102 µM), for inactives: at the top dose activity, negative = inhibition, most hits filed as inhibitors; 8.8% of 350,000 active; further: on the % scale 0 is the no-effect control and ±100 the full control effect; nearly all actives have a fitted effect of over 75% in size
Target sequence (Q96KQ7 913-1193 limits assumed): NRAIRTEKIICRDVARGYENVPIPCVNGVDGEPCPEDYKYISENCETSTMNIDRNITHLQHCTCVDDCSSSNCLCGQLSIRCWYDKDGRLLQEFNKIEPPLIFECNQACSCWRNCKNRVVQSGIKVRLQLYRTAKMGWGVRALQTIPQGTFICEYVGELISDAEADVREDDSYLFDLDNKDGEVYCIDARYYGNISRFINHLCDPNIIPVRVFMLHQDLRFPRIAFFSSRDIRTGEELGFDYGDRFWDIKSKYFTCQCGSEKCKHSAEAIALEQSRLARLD
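G9a (20 nM) preincubated 15 min RT with compounds, then 500 nM biotinylated H3K9 peptide and 20 uM SAM added; 2 h RT reaction. Monomethyl-H3K9 product detected by AlphaScreen with anti-H3K9me1 antibody, streptavidin donor and anti-rabbit IgG acceptor beads.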
HP1b chromo inh = HP1-beta chromodomain-methylated histone interaction inhibition; P83916; AlphaScreen HP1-beta / biotin-H3K9me3 peptide binding; Potency, µM (series often up to 114 µM), inactives show at the highest dose activity change, negative = inhibition, usual class: inhibitors; 0.56% of 390,000 active; further: nearly all actives have a fitted effect of over 70% in size
Target sequence (P83916 whole entry, looked up): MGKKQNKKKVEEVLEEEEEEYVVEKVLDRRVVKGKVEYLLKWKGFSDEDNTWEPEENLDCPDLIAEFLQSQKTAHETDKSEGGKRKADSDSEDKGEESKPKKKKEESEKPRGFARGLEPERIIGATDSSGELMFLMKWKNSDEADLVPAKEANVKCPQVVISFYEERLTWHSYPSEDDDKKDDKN
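HP1-beta protein (50 nM final) preincubated 30 min at room temperature with biotinylated H3(1-18)K9me3 peptide (50 nM) in PBS pH 7.4, 0.01% Tween-20, then compound added for 30 min. AlphaScreen streptavidin donor/nickel chelate acceptor beads (10 ug/mL final), 30 min dark, luminescence read.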
L3MBTL1 block = L3MBTL1 (human) inhibition; Q9Y468; AlphaScreen L3MBTL1–H3K9me1 peptide binding; Potency, µM (highest dose often 57.1 µM), for the others: top-dose activity, negative = inhibition, actives largely listed as inhibitors; 0.66% of 230,000 active; AID 485360; further: on the % scale 0 is the no-effect control and ±100 the full control effect; nearly all actives have a fitted effect of over 60% in size
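AlphaScreen assay: L3MBTL1 (50 nM final) was preincubated 30 min at room temperature with biotinylated H3(1-15)K9me1 peptide (75 nM final), then 30 min with library compounds; streptavidin donor and nickel chelate acceptor beads (10 ug/mL final) added, 30 min dark.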
Sfp PPTase inh = Sfp phosphopantetheinyl transferase inhibition; Q9F4F7; Biochemical Sfp PPTase activity, qHTS; Potency, µM, for inactives: largest response in the series, negative = inhibition, actives largely listed as inhibitors; 3.5% of 310,000 active;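 further: the enzyme is Sfp with the accession as filed and its product quenches rhodamine fluorescence; 0% = enzyme reaction without inhibitor and -100% = no enzyme wells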
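Fluorescence-quenching assay with 15 nM Sfp, 5 uM rhodamine-CoA and 12.5 uM BHQ-2-labelled ybbR peptide in pH 7.6 Hepes/MgCl2 buffer. Enzyme was pre-incubated with compound for 15 min at room temperature. Rate was taken from the 30-min fluorescence change (525/598 nm).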
Active calls of the source: *; ? = inconclusive; . = no result given; [ ] = another dose, or the depositor's remark. Hits are enriched below; roughly 12% of the tested compounds scored in any of these assays. The call rests on the fitted dose curve; in most records, active means well fitted curve in the direction sought with a large enough effect; inconclusive means small, poorly fitted or top-dose-only effect, or another doubt; inactive means no such curve, though single readings can be large; an effect the other way counts as inactive or inconclusive. Potency means the concentration at half of the fitted maximal effect.

SMILES	BAZ2B block	JMJD2A Tudor	G9a block	HP1b chromo inh	L3MBTL1 block	Sfp PPTase inh
O=C(O)c1ccccc1C(=O)c1ccc(N2CCCC2)c([N+](=O)[O-])c1	-13.8%	-15.8%[11.4 µM]	?	27.1%	10.5%	-17.9%
COC(=O)c1sccc1NC(=O)c1cccnc1	3.4%	89.1µM*	1.4%[59 µM]	-1.4%	.	-2.4%
O=c1c(-c2ccc(F)cc2)nc2cnc(N3CCNCC3)nc2n1-c1ccccc1	.	.	-18.2%[0.501 µM]	.	.	-8.2%
COCCNC(=S)N(C)C1(c2ccccc2Cl)CCCCC1=O (configuration not stated)	-12.9%	-2.8%	44.7µM*	27.3%	-2.4%	-17.9%
Cc1ccc(N=CNc2ccc(C)cc2C)c(C)c1	-21.7%	-9.3%	20.4%	18.0%	-9.0%	8.1%
Cc1ccc2[nH]c(CSc3nnc(NC(=O)c4ccccc4C)s3)cc(=O)c2c1	56.2µM*	-20.8%	-44.4%[59 µM]	23.4%[57 µM]	.	.
COC(=O)c1sccc1NC(=O)/C=C/c1c(Cl)cccc1Cl	8.1%	4.1%	13.4%[12.7 µM]	27.9%	.	39.8µM*
Cc1ccc(S(=O)(=O)Cn2nnnc2CN2CCCC3(CCCCC3)C2)cc1	0.5%	3.4%	25.1µM*	54.3%	14.3%	2.9%
O=C(CCc1ccc(O)c(O)c1)N/N=C/c1cc2c(cc1[N+](=O)[O-])OCO2	44.7µM*	39.8µM*	3.55µM*	?	.	39.8µM*
O=C1SC(c2ccccc2)=C/C1=C\N1CCCCC1	50.1µM*	50.1µM*	3.1%[0.0925 µM]	?	-18.0%	?
Cc1ccc(N=Cc2cc3c(cc2[N+](=O)[O-])OCO3)cc1[N+](=O)[O-]	.	?	.	-3.1%	.	.
CC[C@@H](C)[C@@H](CO[C@@H](Cc1ccccc1)C(=O)N[C@@H](CCS(C)(=O)=O)C(=O)OC(C)C)NC[C@@H](N)CS	.	.	22.4µM*	.	.	-27.1%
O=C(CSC1=Nc2ccccc2N=C(c2ccc(F)cc2)C1)NCc1ccc(Cl)cc1	-2.2%	-5.4%	1.3%[59 µM]	14.8%[57 µM]	.	.
COc1ccc(Nc2ccc(S(=O)(=O)N3CCCCC3)cc2[N+](=O)[O-])cc1OC	10µM*	?	7.08µM*	?	?	3.7%
CC(C)/C=C1\CC/C(=C\c2ccc(N(C)C)cc2)C1=O	12.1%	-4.1%	20.1%	41.4%	?	25.0%
CC(Oc1ccc(Cl)cc1Cl)C(=O)NC(=S)N1CCc2ccccc21 (configuration not stated)	-21.8%	-33.7%	28.2µM*	17.5%	-29.0%	16.8%
CC(=O)Nc1ccc(Nc2nc3ccc(Cl)cc3n3cnnc23)cc1	1.2%	8.4%	-4.3%[59 µM]	30.0%	.	.
S=c1[nH]nc([C@@H]2C[C@H]2c2ccccc2)n1-c1ccccc1Cl	-22.9%	?	5.01µM*	44.2%	-3.9%	24.5%
CCOC(=O)c1c(C)[nH]c(C)c1S(=O)(=O)N1CCN(c2ccccc2OC)CC1	-4.8%[57.1 µM]	-31.7%	-8.8%[59 µM]	7.4%	.	.
Cc1cc(C)cc(-n2ccn(CC(=O)Nc3ccccc3C(F)(F)F)c(=O)c2=O)c1	5.0%	0.7%	8.7%[59 µM]	30.1%	.	.
CN(Cc1ccccc1)c1oc(-c2ccco2)nc1C#N	44.7µM*	?	?	?	.	-2.5%
CCC(C)C(N)C1=NC(C(=O)N[C@@H](CC(C)C)C(=O)N[C@H](CCC(=O)[O-])C(=O)N[C@H](C(=O)N[C@H]2CCCCNC(=O)[C@H](CC(N)=O)NC(=O)[C@@H](CC(=O)[O-])NC(=O)[C@H](Cc3cnc[nH]3)NC(=O)[C@@H](Cc3ccccc3)NC(=O)[C@H]([C@@H](C)CC)NC(=O)[C@@H](CCCN)NC2=O)[C@@H](C)CC)CS1.[Zn+2] (some centres not stated)	.	2.82µM*	.	12.6µM*	.	.
CCOC(=O)c1c(NC(=O)c2cc(=O)c3cc(C)cc(C)c3o2)sc(C)c1C	-3.9%	-5.6%	-4.7%[59 µM]	19.3%	.	.
Cc1nc2ccc3nc(NC(=O)c4ccco4)sc3c2s1	.	?	.	123.8%	.	.
Cc1ccc(-n2nc(CO)c(C(=O)NCCCCc3ccccc3)n2)cc1C	0.6%	6.9%	14.2%[59 µM]	28.9%	.	.
SMILES	BAZ2B block	JMJD2A Tudor	G9a block	HP1b chromo inh	L3MBTL1 block	Sfp PPTase inh
Cc1ccc(C(=O)C(OC(=O)CNC(=O)COc2ccccc2C)c2ccccc2)cc1 (configuration not stated)	.	-12.3%[57.1 µM]	.	13.8%[57 µM]	.	.
COc1ccc(CC(=O)Nc2ccc(/C(C)=N/NC(=O)c3ccc(OC)cc3OC)cc2)cc1	-14.4%	-8.2%	10.4%	43.4%	.	-0.5%
CCOc1ccc(Nc2c(S(=O)(=O)c3ccccc3)cnc3ccc(CC)cc23)cc1	-28.1%	-12.4%	1.6%[59 µM]	37.0%	.	.
COC(=O)c1ccc(-c2ccc(C(c3c(C)[nH][nH]c3=O)c3c(C)[nH][nH]c3=O)o2)cc1	8.91µM*	31.6µM*	1.41µM*	-26.4%	.	50.1µM*
COc1ccc(/C(C)=N/NC(=O)c2ccccc2OCc2ccccc2)c(OC)c1	-38.3%	17.8µM*	5.5%	-21.2%	-26.3%	-14.8%
Oc1c(/C=N/c2ncn[nH]2)ccc2ccccc12	-3.4%	?	2.24µM*	28.5%	-2.6%	-4.7%
CCC1Nc2ncnc(N3CCN(c4ccccn4)CC3)c2N(Cc2ccc(Cl)cc2)C1=O (configuration not stated)	56.2µM*	?	-26.0%[2.33 µM]	0.2%	-6.2%	.
O=C(NNC(=S)Nc1cccc(C(F)(F)F)c1)c1cccc(Cl)c1	-27.9%	-33.1%	?	?	1.9%	1.0%
C=CCSc1nc2sc(C)c(C)c2c(=O)n1CC=C	96.6%	57.6%	5.62µM*	186.5%	25.2%	50.1µM*
CC(C)(C)OC(=O)N1CCC(c2c(C(=O)NCCN3CCc4ccccc4C3)cnn2-c2ccc(F)cc2)CC1	0.2%[57.1 µM]	-24.9%	-44.6%[59 µM]	-11.2%	.	.
COC(=O)C1=C(C)N(c2ccc(OC)c(OC)c2)C(=O)/C1=C\c1ccco1	35.5µM*	-13.4%	?	7.4%	-8.5%	-15.2%
CCN1CCN(c2ccc(S(=O)(=O)N3CCCCC3)cc2NC(=O)/C=C/c2ccc(OC)c(OC)c2)CC1	?	-35.2%	22.4µM*	-6.0%	-1.1%	.
O=C(COC(=O)c1cccs1)Nc1nc(-c2ccccc2)cs1	-0.4%	-4.5%	39.8µM*	32.1%	2.5%	13.0%
O=C(Nc1ccc(C2=NCCN2)cc1)c1ccc(C(=O)Nc2ccc(C3=NCCN3)cc2)c([N+](=O)[O-])c1	?	?	39.8µM*	?	?	-20.1%
O=C(Oc1c(CN2CCOCC2)cc(Cl)c2cccnc12)c1ccccc1	25.1µM*	?	12.0%[59 µM]	30.5%	.	-6.3%
Cc1cc(C)cc(N2C(=O)CSC23C(=O)N(CC(=O)Nc2ccc(F)cc2F)c2ccccc23)c1 (configuration not stated)	5.3%[57.1 µM]	-15.2%	-8.2%[59 µM]	-9.6%	.	.
Cc1ccc(-c2nnc(SCC(=O)N3CCc4ccccc43)o2)cc1	2.7%	-12.3%	-3.5%[59 µM]	10.0%	.	.
CN(C(=O)CC1C(=O)NCCN1CC(c1ccccc1)c1ccccc1)C(C1CC1)C1CC1 (configuration not stated)	-25.4%	-24.1%	?	23.6%	-5.0%	13.4%
O=C(N/N=C/c1ccoc1)c1ccccc1	56.2µM*	-26.2%	-44.0%	2.0%	.	-0.5%
COC(=O)Nc1ccc(S(=O)(=O)NCc2ccccn2)cc1	-11.9%	5.62µM*	13.8%	-5.9%	13.8%	1.2%
COC(=O)c1sccc1NC(=O)c1c(Cl)cccc1Cl	21.2%	11.8%	.	33.5%	3.2%	0.5%
